# Measurements from PMC7862700, “An all-to-all approach to the identification of sequence-specific readers for epigenetic DNA modifications on cytosine”.
# What was measured:
# Assay in all cases: DAPPL (digital affinity profiling via proximity ligation, sequencing); 10 mM Tris-HCl pH 7.5, 50 mM NaCl, 1 mM DTT, 4% glycerol, room temperature, 30 min; GST-TFs on glutathione beads, 16-mer random dsDNA library, 0.1% formaldehyde crosslink after washing; high values mean tight binding
# Details in all cases: protein: recombinant; tags: N-terminal GST; dsDNA, one strand shown
# FLI1 = target: T1, FLI1 (Homo sapiens, UniProt Q01543 1-452)
# T1 sequence: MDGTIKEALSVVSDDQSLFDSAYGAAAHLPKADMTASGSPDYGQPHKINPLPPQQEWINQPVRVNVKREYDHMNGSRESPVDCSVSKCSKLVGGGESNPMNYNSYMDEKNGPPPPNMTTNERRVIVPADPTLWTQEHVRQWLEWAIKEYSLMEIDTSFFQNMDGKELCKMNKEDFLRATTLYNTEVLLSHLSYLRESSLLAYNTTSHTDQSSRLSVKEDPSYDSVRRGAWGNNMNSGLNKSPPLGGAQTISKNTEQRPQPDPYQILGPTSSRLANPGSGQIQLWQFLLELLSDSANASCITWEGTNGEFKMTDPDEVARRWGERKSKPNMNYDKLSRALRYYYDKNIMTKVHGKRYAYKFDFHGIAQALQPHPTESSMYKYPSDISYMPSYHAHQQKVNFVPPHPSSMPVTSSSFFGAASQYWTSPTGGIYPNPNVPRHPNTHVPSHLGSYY
# Method in brief: (§1)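 A tag-only sample was pooled with DNA-barcoded human transcription factors that had been expressed in yeast as GST fusions and captured on glutathione beads. The pools were incubated for 30 min at room temperature with 200 nmole of a random double-stranded 16-mer DNA library in Tris/NaCl/DTT/glycerol buffer, then washed, crosslinked with 0.1% formaldehyde, proximity-ligated (BsaI/T4 ligase, 1 h, 37 °C), PCR-amplified and sequenced on an Illumina NextSeq500. Binding signal is each hexamer's read frequency for a factor divided by its frequency for the tag-only sample.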
# ELK1 = target: T2, ELK1 (Homo sapiens, UniProt P19419 1-428)
# T2 sequence: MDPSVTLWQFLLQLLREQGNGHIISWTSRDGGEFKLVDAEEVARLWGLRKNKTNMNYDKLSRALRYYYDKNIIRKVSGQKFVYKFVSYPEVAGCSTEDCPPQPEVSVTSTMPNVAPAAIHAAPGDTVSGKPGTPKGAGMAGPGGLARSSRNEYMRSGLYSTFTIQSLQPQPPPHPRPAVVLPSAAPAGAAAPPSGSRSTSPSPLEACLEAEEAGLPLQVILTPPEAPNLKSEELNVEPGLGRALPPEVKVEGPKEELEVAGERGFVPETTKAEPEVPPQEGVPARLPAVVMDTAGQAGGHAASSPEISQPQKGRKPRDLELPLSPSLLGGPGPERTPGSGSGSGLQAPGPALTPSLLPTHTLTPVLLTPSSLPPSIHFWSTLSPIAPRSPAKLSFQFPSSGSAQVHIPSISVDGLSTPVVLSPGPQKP
# Method in brief: as §1
# GABPA = target: T3, GABPA (Homo sapiens, UniProt Q06546 1-454)
# T3 sequence: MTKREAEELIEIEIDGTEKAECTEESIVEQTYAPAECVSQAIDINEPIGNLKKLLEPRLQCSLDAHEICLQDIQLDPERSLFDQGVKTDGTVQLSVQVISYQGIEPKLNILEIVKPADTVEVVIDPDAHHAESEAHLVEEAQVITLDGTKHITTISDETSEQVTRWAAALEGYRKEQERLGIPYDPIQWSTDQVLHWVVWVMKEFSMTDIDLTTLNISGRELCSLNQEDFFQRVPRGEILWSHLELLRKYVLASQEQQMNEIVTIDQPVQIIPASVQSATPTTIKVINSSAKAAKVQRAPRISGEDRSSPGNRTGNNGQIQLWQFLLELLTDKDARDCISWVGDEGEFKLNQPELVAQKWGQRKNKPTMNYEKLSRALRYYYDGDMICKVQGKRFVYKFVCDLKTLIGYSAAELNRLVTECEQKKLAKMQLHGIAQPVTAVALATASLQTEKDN
# Method in brief: as §1
# ERG = target: T4, ERG (Homo sapiens, UniProt P11308 1-479)
# T4 sequence: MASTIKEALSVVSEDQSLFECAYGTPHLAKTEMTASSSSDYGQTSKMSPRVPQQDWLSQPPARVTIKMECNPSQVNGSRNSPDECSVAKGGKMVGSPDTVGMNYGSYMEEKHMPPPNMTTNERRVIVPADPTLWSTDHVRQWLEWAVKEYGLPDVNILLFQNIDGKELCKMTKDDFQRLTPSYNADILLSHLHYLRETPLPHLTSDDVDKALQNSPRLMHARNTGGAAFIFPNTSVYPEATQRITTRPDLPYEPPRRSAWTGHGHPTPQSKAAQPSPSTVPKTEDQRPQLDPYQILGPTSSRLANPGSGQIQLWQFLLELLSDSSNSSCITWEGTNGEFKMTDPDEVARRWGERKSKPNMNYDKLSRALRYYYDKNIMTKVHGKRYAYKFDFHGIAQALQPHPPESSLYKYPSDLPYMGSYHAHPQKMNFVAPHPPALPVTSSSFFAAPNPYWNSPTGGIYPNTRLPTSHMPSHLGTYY
# Method in brief: as §1
# ELF1 = ELF1 (Homo sapiens, UniProt P32519 1-619)
# Sequence of ELF1 (P32519 whole entry): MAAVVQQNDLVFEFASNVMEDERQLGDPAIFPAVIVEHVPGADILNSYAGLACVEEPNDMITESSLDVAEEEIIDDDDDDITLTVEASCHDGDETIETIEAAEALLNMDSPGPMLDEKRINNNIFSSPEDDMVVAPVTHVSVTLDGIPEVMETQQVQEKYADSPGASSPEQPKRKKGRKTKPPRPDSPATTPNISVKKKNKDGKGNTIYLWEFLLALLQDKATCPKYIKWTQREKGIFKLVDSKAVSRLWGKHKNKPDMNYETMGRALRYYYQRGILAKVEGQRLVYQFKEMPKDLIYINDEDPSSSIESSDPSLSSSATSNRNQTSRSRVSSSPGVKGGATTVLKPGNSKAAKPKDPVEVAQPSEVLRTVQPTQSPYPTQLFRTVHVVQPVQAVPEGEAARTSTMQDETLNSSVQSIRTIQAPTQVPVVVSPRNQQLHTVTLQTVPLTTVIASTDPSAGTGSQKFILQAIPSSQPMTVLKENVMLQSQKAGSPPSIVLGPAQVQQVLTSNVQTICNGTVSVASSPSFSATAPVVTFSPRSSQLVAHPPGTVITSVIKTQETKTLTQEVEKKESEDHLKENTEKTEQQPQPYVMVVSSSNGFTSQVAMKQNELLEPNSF
# Method in brief: as §1
# EHF = target: T5, EHF (Homo sapiens, UniProt Q9NZC4 1-300)
# T5 sequence: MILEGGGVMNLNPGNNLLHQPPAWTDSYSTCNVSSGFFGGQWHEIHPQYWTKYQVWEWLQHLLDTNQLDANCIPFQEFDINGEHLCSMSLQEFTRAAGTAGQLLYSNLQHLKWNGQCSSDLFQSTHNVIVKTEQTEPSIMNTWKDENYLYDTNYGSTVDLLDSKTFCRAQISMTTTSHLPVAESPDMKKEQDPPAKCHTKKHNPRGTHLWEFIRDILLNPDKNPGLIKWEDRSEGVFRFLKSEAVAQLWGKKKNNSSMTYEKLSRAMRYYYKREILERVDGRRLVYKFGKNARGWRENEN
# Method in brief: as §1
# SPI1 = SPI1 (Homo sapiens, UniProt P17947 1-270)
# Method in brief: as §1
# SPIB = SPIB (Homo sapiens, UniProt Q01892 1-262)
# Sequence of SPIB (Q01892 whole entry): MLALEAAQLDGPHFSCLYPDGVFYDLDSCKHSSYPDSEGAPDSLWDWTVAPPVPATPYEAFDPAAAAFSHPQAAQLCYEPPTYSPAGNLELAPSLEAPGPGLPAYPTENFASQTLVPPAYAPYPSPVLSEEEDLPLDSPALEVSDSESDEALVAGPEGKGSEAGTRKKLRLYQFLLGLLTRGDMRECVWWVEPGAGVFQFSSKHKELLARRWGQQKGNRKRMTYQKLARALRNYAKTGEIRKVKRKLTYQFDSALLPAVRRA
# Method in brief: as §1
# ELK3 = target: T6, ELK3 (Homo sapiens, UniProt P41970 1-407)
# T6 sequence: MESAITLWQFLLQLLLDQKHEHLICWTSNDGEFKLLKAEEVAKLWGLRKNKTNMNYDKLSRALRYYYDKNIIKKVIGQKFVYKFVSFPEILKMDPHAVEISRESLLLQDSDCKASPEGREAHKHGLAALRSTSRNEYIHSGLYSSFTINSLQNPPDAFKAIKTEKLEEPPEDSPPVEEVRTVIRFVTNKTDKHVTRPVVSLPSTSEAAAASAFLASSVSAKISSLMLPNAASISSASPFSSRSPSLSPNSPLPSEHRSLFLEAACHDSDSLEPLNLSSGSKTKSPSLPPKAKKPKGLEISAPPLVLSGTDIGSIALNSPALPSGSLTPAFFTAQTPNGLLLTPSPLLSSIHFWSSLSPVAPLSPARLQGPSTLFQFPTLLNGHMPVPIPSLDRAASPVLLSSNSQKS
# Method in brief: as §1
sequence,measurement,setting,value
GGAAAA,binding signal,FLI1,"1.16 fold enrichment (6-mer frequency, TF over GST control)"
same,binding signal,ELK1,"1.17 fold enrichment (6-mer frequency, TF over GST control)"
same,binding signal,GABPA,"1.2 fold enrichment (6-mer frequency, TF over GST control)"
same,binding signal,ERG,"1.3 fold enrichment (6-mer frequency, TF over GST control)"
same,binding signal,ELF1,"1.14 fold enrichment (6-mer frequency, TF over GST control)"
same,binding signal,EHF,"1.38 fold enrichment (6-mer frequency, TF over GST control)"
same,binding signal,SPI1,"1.2 fold enrichment (6-mer frequency, TF over GST control)"
same,binding signal,SPIB,"1.35 fold enrichment (6-mer frequency, TF over GST control)"
same,binding signal,ELK3,"1.22 fold enrichment (6-mer frequency, TF over GST control)"
GATGCG,binding signal,FLI1,"1.07 fold enrichment (6-mer frequency, TF over GST control)"
same,binding signal,ELK1,"1.14 fold enrichment (6-mer frequency, TF over GST control)"
same,binding signal,GABPA,"1.16 fold enrichment (6-mer frequency, TF over GST control)"
same,binding signal,ERG,"1.16 fold enrichment (6-mer frequency, TF over GST control)"
same,binding signal,ELF1,"1.11 fold enrichment (6-mer frequency, TF over GST control)"
same,binding signal,EHF,"1.16 fold enrichment (6-mer frequency, TF over GST control)"
same,binding signal,SPI1,"1.14 fold enrichment (6-mer frequency, TF over GST control)"
same,binding signal,SPIB,"1.19 fold enrichment (6-mer frequency, TF over GST control)"
same,binding signal,ELK3,"1.1 fold enrichment (6-mer frequency, TF over GST control)"
ACGAAC,binding signal,FLI1,"1.11 fold enrichment (6-mer frequency, TF over GST control)"
same,binding signal,ELK1,"1.15 fold enrichment (6-mer frequency, TF over GST control)"
same,binding signal,GABPA,"1.19 fold enrichment (6-mer frequency, TF over GST control)"
same,binding signal,ERG,"1.15 fold enrichment (6-mer frequency, TF over GST control)"
same,binding signal,ELF1,"1.24 fold enrichment (6-mer frequency, TF over GST control)"
same,binding signal,EHF,"1.12 fold enrichment (6-mer frequency, TF over GST control)"
same,binding signal,SPI1,"1.1 fold enrichment (6-mer frequency, TF over GST control)"
same,binding signal,SPIB,"1.22 fold enrichment (6-mer frequency, TF over GST control)"
same,binding signal,ELK3,"1.13 fold enrichment (6-mer frequency, TF over GST control)"
CTTTCG,binding signal,FLI1,"1.1 fold enrichment (6-mer frequency, TF over GST control)"
same,binding signal,ELK1,"1.21 fold enrichment (6-mer frequency, TF over GST control)"
same,binding signal,GABPA,"1.26 fold enrichment (6-mer frequency, TF over GST control)"
same,binding signal,ERG,"1.15 fold enrichment (6-mer frequency, TF over GST control)"
same,binding signal,ELF1,"1.3 fold enrichment (6-mer frequency, TF over GST control)"
same,binding signal,EHF,"1.3 fold enrichment (6-mer frequency, TF over GST control)"
same,binding signal,SPI1,"1.23 fold enrichment (6-mer frequency, TF over GST control)"
same,binding signal,SPIB,"1.39 fold enrichment (6-mer frequency, TF over GST control)"
same,binding signal,ELK3,"1.27 fold enrichment (6-mer frequency, TF over GST control)"
